In the library only some 2.8% were active in any assay of this set; here they are far more common.
Integrin act MD: activators of alpha7 integrin expression for muscular dystrophy | alpha7betagal myoblasts, beta-gal FDG fluorescence, 48 h | Potency, µM (top dose mostly 38.3 µM), for inactives: top-dose activation, actives largely listed as activators | actives 0.064% (n = 350,000) | AID 624291;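 also: potency is read from the fitted curve at half-maximal effect; 100% = response of the positive control SU9516; nearly all actives have a fitted effect of over 60% in size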
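alpha7betagal+/- myoblasts (passage 13, 250/well) treated 48 h at 37C with compounds at 1:260 dilution of DMSO stock. Lysed, then beta-galactosidase activity read as FDG fluorescence (ex 480/em 540) after 30 min, with pre-read for autofluorescence.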
PTHR1 agonist: activates the human parathyroid hormone receptor PTHR1; actives 0.075% (n = 410,000); Q03431; Potency, µM (series often up to 115 µM), for inactives: at the top dose activation, actives largely listed as activators; AID 743266; HEK293 GP2 PTHR1 cells, GloSensor cAMP luminescence, 1 h; also: potency is read from the fitted curve at half-maximal effect; nearly all actives have a fitted effect of over 55% in size
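HEK-293-derived GP2 cells expressing PTHR1 and a GloSensor cAMP reporter, 3,000/well, plated overnight, given luciferin plus IBMX (each 0.5 mM as added) for 1 h at 37 °C, then compound for 1 h at 37 °C. Luminescence was read after 15 min at room temperature.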
D3 antag: blocks the human D3 dopamine receptor; P35462; D3R cells, DiscoveRx beta-arrestin luminescence, antagonist mode; active compounds read low; max response, negative = inhibition, %; actives 2.5% (n = 360,000); AID 652054; in the data active = max response below about -50%; inconclusive = no clear call, values can overlap the other calls; also: % is scaled to controls: 0 for no effect and ±100 for the full control effect
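Cells expressing the human receptor were seeded at 1500 cells/well, incubated overnight at 37 degrees C in 5% CO2, then exposed to library compounds with dopamine controls for 90 minutes at 37 degrees C before luminescent detection.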
D3 ag: D3 dopamine receptor (human) agonism | D3R DiscoveRx beta-arrestin cells, luminescence, 90 min | max activation, % | actives 0.58% (n = 410,000); in the data active = max activation above about 30%; also: 0% is about no effect
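Cells at 1500/well, incubated overnight, then treated with pinned compounds (dopamine as control) for 90 min at 37 degrees C. DiscoveRx reagent added for 30 - 60 minutes at room temperature; luminescence read.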
MBNL1-CUG inh: blocks human MBNL1 binding to CUG repeat RNA. TR-FRET MBNL1-His/biotin-(CUG)12 binding, 665/545 ratio. actives 0.036% (n = 280,000). Potency, µM (top dose mostly 57.5 µM), for the others: at the top dose activity change, negative = inhibition, most hits filed as inhibitors; active = well fitted inhibition curve with a large enough effect in the signal ratio, with a control signal flat, not every such curve was filed as active; inconclusive = small, poorly fitted or top-dose-only effect, or effect the other way, or a change in a side signal; inactive = no such curve, though single readings can be large or run the other way; the % refers to the signal ratio; also: potency is read from the fitted curve at half-maximal effect; % is scaled to controls: 0 for no effect and ±100 for the full control effect
Target sequence (Q9NR56 whole entry, looked up): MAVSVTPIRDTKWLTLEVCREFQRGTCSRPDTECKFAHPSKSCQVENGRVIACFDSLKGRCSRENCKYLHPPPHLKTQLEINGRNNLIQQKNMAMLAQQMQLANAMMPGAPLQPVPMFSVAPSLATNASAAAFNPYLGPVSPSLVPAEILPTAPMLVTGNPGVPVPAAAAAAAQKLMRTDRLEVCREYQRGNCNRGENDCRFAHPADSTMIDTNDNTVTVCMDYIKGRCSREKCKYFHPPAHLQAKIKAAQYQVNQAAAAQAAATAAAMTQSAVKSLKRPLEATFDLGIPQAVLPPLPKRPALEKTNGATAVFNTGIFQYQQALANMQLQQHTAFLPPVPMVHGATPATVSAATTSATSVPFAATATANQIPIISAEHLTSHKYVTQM
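TR-FRET readout: Ex 340 nm, 665/545 nm emission ratio, normalized to buffer-only (basal) and MBNL1-(CUG)12 controls. Complex of MBNL1-His with Biotin-(CUG)12, compounds 92 nM–58 uM, incubated 60 min at room temperature.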
CBFb RUNX1 block: inhibitors of human CBF-beta and RUNX1 interaction; Q01196+Q13951; AlphaScreen CBFb-His/RUNX1-biotin binding, biochemical; Potency, µM (highest dose often 59.8 µM), without a hit: top-dose activity, negative = inhibition, actives largely listed as inhibitors; 230,000 tested, under 10 active; AID 1477; also: % of control where 0% means no effect
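Compounds were screened at multiple concentrations against a preformed CBF-beta(His)/RUNX1(biotin) complex (30 nM of each) for 15 min at room temperature, followed by 90 min with nickel and streptavidin beads and AlphaScreen reading.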
* hit, by the source's call; i = inactive; ? = inconclusive; . = no result given; ! = a repeat was not active; [ ] = another dose, or the depositor's remark. Unless noted, calls follow the shape of the dose curve; as a rule, active = well fitted curve in the direction sought with a large enough effect; inconclusive = small, poorly fitted or top-dose-only effect, or another doubt; inactive = no such curve, though single readings can be large; an effect the other way counts as inactive or inconclusive.

SMILES	Integrin act MD	PTHR1 agonist	D3 antag	D3 ag	MBNL1-CUG inh	CBFb RUNX1 block
CCOC(=O)C1=C(Cc2ccc(F)cc2)C(=O)c2ccccc2C1=O	-23%[7.66 µM]	-20%[57.5 µM]	-100*	-26	?	-10%
CC1(C(=O)NS(=O)(=O)c2ccccc2Cl)CCN1C(=O)CCC1CCCC1 (stereo not drawn)	.	6%	14	-5	.	.
S=C1NC[C@H](Cc2ccccc2)N1CC1CCN(CCCCc2ccccc2)CC1	0%	-19%	-93*	-41	.	.
COc1ccc(CNC(=O)COc2cc3c(c4oc(=O)cc(C)c24)CCC(C)(C)O3)cc1	-5%	-33%	24	36*	-5%	.
CC(C)C(=O)C1=Cc2cc([N+](=O)[O-])ccc2OC1N1CCOCC1 (stereo not drawn)	?	i	?	-6	?	.
Cc1ccccc1NC(=O)N(O)C1(C#N)CCCCC1	32%	-45%	8	4	.	.
CCn1c(SCC(=O)c2ccc(Cl)cc2)nnc1-c1ccoc1C	-19%	-34%	-61*	-9	-1%	-2%
COc1ccccc1N1CCN(CCCOc2ccc(F)cc2)CC1	-23%	8%[57.5 µM]	-91*	-17	-7%	-2%
COc1cccc(C(C)(O)c2nc(/C=C/c3ccccc3)cs2)c1 (stereo not drawn)	.	-65%	-61*	-13	.	.
COC(=O)[C@]1(C)CCC[C@@]2(C)C3CC[C@@]4(C)C[C@]3(CCC21)CC(=O)N4 (stereo partly drawn)	-1%	-17%	-18	5	.	.
COc1ccc(N2CCN(C(=O)CCc3nnc4ccc(N5CCCC5)nn34)CC2)cc1	0%	i	26	2	-8%	.
CC(C)c1cc(CNC(=O)C2CCC(=O)N(CCc3ccc(Cl)cc3)C2)on1 (stereo not drawn)	-1%	i	1	-4	0%	.
O=C(c1cccs1)N1CCc2c([nH]c3ccccc23)C1c1ccccn1 (stereo not drawn)	?	?	?	-12	-1%	-5%
Cn1c(-c2ccc(F)c(F)c2)cc2onc(-c3ccccc3)c2c1=O	5%	-47%	20	35*	.	.
CCC(OC(C)=O)c1cc2c(cc1[N+](=O)[O-])OCCO2 (stereo not drawn)	-19%	-13%	4	-3	12%	3%
CC1(CNC(=O)C(=O)NCC2(C)CO2)CO1 (stereo not drawn)	-28%	i	17	6	.	.
Cc1cc(OCCOCCNC(C)C)cc(C)c1Cl	-57%	-1%[57.5 µM]	-58*	-12	3%	-1%
CCCN(CCC)C(=S)NC(=O)c1ccc(Cl)cc1Cl	-25%	-25%	-182*	2	1%	0%
O=C(O)/C=C\C(=O)NCc1cccnc1	10%	i	-1	0	1%	6%
c1ccc(COC2COC3C(OCc4ccccc4)COC23)cc1 (stereo not drawn)	0%	-4%	21	2	.	.
CC(C)c1ccc(NC2(C#N)C(=O)Nc3ccccc32)cc1 (stereo not drawn)	-1%	i	-53*	-7	?	2%
COc1ccc(C(CNC(=O)c2oc3ccc(F)cc3c2C)N2CCCCC2)cc1 (stereo not drawn)	-56%	i	-104*	-23	-1%	.
Cc1ccc(F)cc1NC(=O)c1c(-c2ccccc2)noc1C	-13%	-24%	-50*	2	-2%	5%
Cc1cccc(CS(=O)(=O)c2ncc(Cl)c(C(=O)Nc3nc4ccc(F)cc4s3)n2)c1	.	-17%	.	-17	.	.
COc1ccccc1-c1nnc(NC(=O)c2ccc(S(=O)(=O)N(C)Cc3ccccc3)cc2)o1	-38%	-34%	-78*	4	?	-5%
SMILES	Integrin act MD	PTHR1 agonist	D3 antag	D3 ag	MBNL1-CUG inh	CBFb RUNX1 block
Cc1ccc(C(=O)Oc2ccccc2N2C(=O)C3CCC(C)CC3C2=O)cc1 (stereo not drawn)	4%	-13%	37	8	-5%	-9%
CCOC(=O)C1=C(SCC)c2cc3c(n2C1=O)CCCC3	20%	-19%	-57*	-7	?	-27%
CCOC(=O)C1CCN(Cc2cc(C(C)C)c(O)c(C(C)C)c2)CC1	-62%	i	-69*	-15	0%	8%
CCOc1ccc(Nc2cc(C)nc(-n3nc(C)cc3C)n2)cc1	-31%	-34%	-52*	1	8%	-13%
CC1(C(=O)NC2CCN(Cc3ccccc3)CC2)CCN1Cc1cc2ccccc2o1 (stereo not drawn)	.	i	-78*	-11	.	.
NC(=O)CSc1nnc(NC(=O)c2ccc(S(=O)(=O)N3CCOCC3)cc2)s1	?	i	-1	-2	1%	.
Cc1ccc(Oc2ncc(CN3CCOCC3)s2)cc1	2%	-3%[57.5 µM]	-29	0	-5%	-3%
O=C(NC1CCCC1)C(c1ccc(Cl)cc1)N1CCN(C2CCCCC2)CC1 (stereo not drawn)	-7%	-4%	-6	-17	-6%	7%
Cc1sc(-n2c(C)cc(/C=C3\SC(=S)NC3=O)c2C)c(C#N)c1C	39%	-44%[57.5 µM]	-71*	-21	-13%	?
N#Cc1ccccc1Cn1cc(/C=N/Nc2ccc([N+](=O)[O-])cn2)c2ccccc21	21%	-4%	-52*	-10	35%	-9%
CCN(c1ccccc1)S(=O)(=O)c1ccc(Cl)c(C(=O)NC2CCN(Cc3ccccc3)CC2)c1	-23%	-25%	?	-26	.	.
COc1ccc2c(c1)CC(N1CCN(C)CC1)c1cc(OC)ccc1S2 (stereo not drawn)	-56%	i	-94*	-12	.	.
O=C(NCc1cccc(Cl)c1)c1ccc2ccccc2n1	?	i	10	2	4%	.
COc1ccc(NC(=O)C(Cc2ccccc2)NS(=O)(=O)c2ccc3c(c2)oc(=O)n3C)c(OC)c1 (stereo not drawn)	.	-96%	.	-13	.	.
COc1ccc(-c2cn(CCC(=O)O)c(-c3ccc(Cl)nc3)n2)cc1	25%	-11%	37	52*	.	.
Cc1ccc(NC(=O)CCc2nnc3ccc(N4CCC5(CC4)OCCO5)nn23)cc1F	0%	-21%	2	-1	-4%	.
COc1ccc(N=N/C(=C\O)C(=O)c2cccs2)cc1	?	-13%	13	21	?	?
COc1cc(C[C@@H]2NCCc3cc(O)c(O)cc32)cc(OC)c1OC	.	.	.	-21	.	.
CCC(C)NC(=O)CSc1nc2cc3c(cc2c(=O)n1CCCCCC(=O)NCc1ccc(OC)cc1)OCO3 (stereo not drawn)	.	-28%	.	4	.	.
CCOc1ccc(NC(=O)c2ccc(N3CC4CC(C3)c3cccc(=O)n3C4)c(NC(=O)c3cccnc3)c2)cc1 (stereo not drawn)	20%	-3%	3	-2	-17%	.
CSc1nc(N)n2nc(-c3ccccc3)cc2n1	-12%	-11%	14	1	2%	8%
CSc1cc(C)c(OCC(=O)Nc2ccc(NC(C)=O)cc2)c(C)c1	?	-40%	-52*	-2	16%	2%
COc1ccc(CNC(=O)COC(=O)Cc2ccc(Cl)cc2Cl)cc1	14%	?	-80*	13	-18%	-7%
Cc1cc(C)c(OCCN(C)Cc2ccccc2)c(Br)c1	-22%	-14%	-56*	-38	-3%	4%
Cc1n[nH]c(=S)n1/N=C/c1cccc(OCc2ccccc2)c1	5%	-20%	-7	-2	-4%	-1%
CC1(C(=O)NCc2ccccc2)CN(S(C)(=O)=O)CC(=O)N1CCCn1ccnc1 (stereo not drawn)	.	-5%	0	-9	.	.
